Test results reported in paper PMC5540273 (PLoS ONE, 2017).

Test system: TSSK1B
Conditions: concentration: 1 μM, replicates: in singlicate; n = 1
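Further: KINOMEscan kinase panel screen.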

| SMILES | %Inh [%] |
| --- | --- |
| CCn1c(-c2nonc2N)nc2c(-c3ccccc3)ncc(OCCCN)c21.O=C(O)C(F)(F)F.O=C(O)C(F)(F)F [GSK260205] | 11 |
| Cc1ccc(-c2ccc3occ(-c4ccc(S(C)=O)cc4)c3c2)nn1 (stereo not shown) | 0 |
| Cn1cc(-c2ccc3c(c2)CCN3C(=O)Cc2cc(F)cc(F)c2F)c2c(N)ncnc21 [GSK2634140] | 0 |
| COc1ccc(C)c(Nc2ccnc(Nc3ccc(-c4cnc[nH]4)cc3)n2)c1.Cl [GW784041] | 10 |
| c1ccc(Oc2ccc(Nc3ccnc4cc(-c5ccc(CN6CCCCC6)o5)ccc34)cc2)nc1 [GW567143] | 6 |
| CN(c1ccc(F)c(NC(=O)c2cccc(OC(C)(C)C#N)c2Cl)c1)c1ccc2nc(NC(=O)C3CC3)sc2n1 | 24 |
| COc1cc(Nc2nccc(N3CCC(NS(=O)(=O)c4ccc(NC(C)=O)cc4)CC3)n2)cc(OC)c1OC [GSK1379825] | 12 |
| Cc1ccc(C)c(NC(=O)Nc2ccc(C)c(-c3ccc(C(=O)Nc4ccncc4)cc3)c2)c1 [GSK1398473] | 17 |
| CCNc1nccc(-c2c(-c3ccc(F)cc3)ncn2C2CCN(C)CC2)n1 | 0 |
| Cc1ccc(NC(=O)c2cccc(N3CCCCC3)c2)cc1-c1ccc(C(=O)NCC2CC2)cc1 [GSK1917008] | 28 |
| Cl.Cl.NCC(NC(=O)c1cc(-c2cccnc2)c(-c2ccnc3[nH]ccc23)s1)c1ccccc1 (stereo not shown) [GSK1323434] | 14 |
| COc1cccc(-c2nc(-c3ccccc3)[nH]c2-c2ccncc2)c1 [SB-610250] | 10 |
| Cn1cc(-c2cnc(N)c3c(-c4ccc5c(c4)CCN5C(=O)Cc4ccccc4)csc23)cn1 [GSK2593074] | 0 |
| CN(C)CCNS(=O)(=O)c1ccc(-c2ccnc3[nH]ccc23)cc1 [GSK977620] | 58 |
| O=C(Nc1n[nH]c2nc(-c3cccc(O)c3)ccc12)C1CC1 [SB-711805] | 0 |
| Nc1cccc(-c2ccc3c(N)n[nH]c3c2)c1 [GSK2193613] | 0 |
| Cl.O=C(Nc1ccc(Oc2ccc3[nH]c(NC(=O)c4ccco4)nc3c2)cc1)Nc1cc(C(F)(F)F)ccc1F [GW683134] | 0 |
| COc1cccc2c(-c3ccncc3)c(-c3ccc(F)cc3)nn12 [GW468513] | 49 |
| COc1cc(Nc2ccnc3cc(-c4ccncc4)ccc23)cc(OC)c1OC.Cl [GW494610] | 0 |

| SMILES | %Inh [%] |
| --- | --- |
| O=C(O)C(F)(F)F.O=c1[nH]ccc2nc(N[C@@H]3CCNC3)nc(Nc3ccc4c(c3)S(=O)(=O)CC4)c12 [GSK2181306] | 69 |
| Cl.N#CCc1ccc(Nc2nccc(Nc3ccc(Oc4ccccc4)cc3)n2)cc1 [GW639905] | 6 |
| Cc1ccc(O)cc1Nc1ccnc2cc(-c3ccc(CN4CCCCC4)o3)ccc12 [GW557777] | 0 |
| Cl.Cl.NC(CNC(=O)c1cc(Br)c(-c2ccnc3[nH]ccc23)s1)c1ccccc1 (stereo not shown) [GSK1322949] | 7 |
| CN(c1ccc2c(c1)nc(NCc1ccccc1)n2C)c1ccnc(Nc2ccc(CS(C)(=O)=O)cc2)n1.Cl [GW811603] | 0 |
| Cc1ccc(O)cc1Nc1ccnc2ccc(C(C)(C)C)cc12 [GW856805] | 1 |
| COC(=O)Nc1nc2ccc(Oc3ccc(NC(=O)Nc4cc(C(F)(F)F)ccc4F)cc3)cc2[nH]1.Cl [GW654607] | 100 |
| Cn1cc(-c2ccc3c(c2)CCN3C(=O)Cc2cc(F)cc(C(F)(F)F)c2)c2c(N)ncnc21 [GSK2635225] | 0 |
| COc1cccc(CC(=O)N2CCc3cc(-c4cn(C)c5ncnc(N)c45)ccc32)c1 [GSK2608899] | 29 |
| N#Cc1cnc2cc(-c3cnc(CNCCN4CCOCC4)s3)ccc2c1Nc1ccc(Oc2ccccc2)cc1 [GW664114] | 1 |
| O=C(Nc1n[nH]c2cc(-c3cccs3)ccc12)C1CC1 [SB-731284] | 0 |
| CN(C)CCOc1ccc(-c2cc(-c3ccc(Cl)c(O)c3)c(-c3ccncc3)[nH]2)cc1.Cl.Cl [SB-684387] | 0 |
| Cc1cccc(Nc2nc(NCCN)ncc2C(N)=O)c1 [GSK1292139] | 38 |
| COC(=O)Nc1nc2cc(Oc3ccc(NC(=O)Nc4cccc(SC)c4)cc3)ccc2[nH]1.Cl [GW697999] | 0 |
| Nc1ncnc2scc(-c3ccc(NC(=O)Cc4cc(F)ccc4F)cc3)c12.O=C(O)C(F)(F)F [SB-731254-M] | 0 |
| CC(C)c1nc(-c2ccc(F)c(NS(=O)(=O)c3c(F)cccc3F)c2)c(-c2ccnc(Nc3ccc(N4CCOCC4)nc3)n2)s1 [GSK1804250] | 15 |
| NCCC(NC(=O)c1cc(Br)c(-c2ccnc3[nH]ccc23)s1)c1ccccc1.O=C(O)C(F)(F)F.O=C(O)C(F)(F)F (stereo not shown) [GSK1307810] | 0 |
| COc1ccc(NC(=O)c2ccoc2)cc1-c1ccc(C(=O)NCC2CC2)cc1 [GW810437] | 0 |
